From PubChem BioAssay
SENP7 inh = SENP7 protease inhibition; Q9BQF6; recombinant SENP7, Z-RLRGG-aminoluciferin luminescence, 40 min; inhibition, % at 5 µM; hit rate 1.5% among 330,000;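 active = inhibition above about 50% at the single test dose, limit read from the data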;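 also: plate controls were DMSO with enzyme for no effect and no enzyme buffer wells for full effect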
SENP8 block-1 = blocks the human protease SENP8 | Q96LD8 | purified SENP8, Z-RLRGG-aminoluciferin cleavage, luminescence | inhibition, % at 10 µM | hit rate 1.2% among 330,000 | AID 2540; in the data active = inhibition above about 50%
SENP8 block-2 = blocks human SENP8 cleavage of Nedd8 substrate; inhibition, % at 20 µM; Q96LD8; hit rate 0.64% among 360,000; recombinant SENP8, Nedd8 substrate fluorescence; in the data active = inhibition mostly above about 40%, no sharp cut-off; inactive = mostly below about 27%
HSP90 refold inh = blocks HSP90-mediated luciferase refolding in reticulocyte lysate; hit rate 0.91% among 290,000; Rabbit reticulocyte lysate, luciferase refolding luminescence, 3 h; inhibition, % at 5.6 µM;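 active = inhibition above the screen-wide mean plus 3 SD, computed separately per campaign, cut at about 16% in these data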;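 also: 0% = DMSO wells and 100% = 60 µM geldanamycin wells; inhibitors lower the luminescence because luciferase stays unfolded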
LGR2 antag = blocks bursicon-induced cAMP signaling via Drosophila LGR2; HEK293 LGR2, CRE-luciferase, bursicon-stimulated, 4 h; hit rate 0.35% among 380,000; AID 720647; inhibition, % at 9.99 µM;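 active = drop in luminescence signal, shown as inhibition above about 50% in the replicate tests, limit read from the data, passing the limit was not always enough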;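 also: agonist challenge used bursicon conditioned medium at about half maximal strength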
SENP6 block = SENP6 protease inhibition; Recombinant SENP6 catalytic domain, aminoluciferin luminescence; inhibition, % at 10 µM; hit rate 1.8% among 330,000; Q9GZR1;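 active = inhibition above about 50% at the single tested dose, limit read from the data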;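 also: plate controls were DMSO wells with enzyme for no effect and DMSO wells lacking enzyme for full effect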
Target sequence (Q9GZR1 628-1112 limits assumed): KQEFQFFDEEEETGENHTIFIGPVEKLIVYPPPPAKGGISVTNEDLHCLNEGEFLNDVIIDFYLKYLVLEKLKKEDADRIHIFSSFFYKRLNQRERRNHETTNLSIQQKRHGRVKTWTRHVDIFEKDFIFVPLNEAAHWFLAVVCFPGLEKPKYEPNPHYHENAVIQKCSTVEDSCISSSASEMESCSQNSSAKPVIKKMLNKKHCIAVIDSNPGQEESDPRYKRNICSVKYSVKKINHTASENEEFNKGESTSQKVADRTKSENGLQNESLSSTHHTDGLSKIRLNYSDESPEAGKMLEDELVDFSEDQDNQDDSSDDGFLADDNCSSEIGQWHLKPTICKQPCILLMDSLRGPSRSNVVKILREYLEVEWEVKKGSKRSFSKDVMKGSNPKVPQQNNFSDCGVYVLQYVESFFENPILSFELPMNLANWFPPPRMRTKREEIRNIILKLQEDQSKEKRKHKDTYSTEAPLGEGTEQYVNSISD
SENP8 confirm = confirmation of human SENP8 protease inhibitors; shares compounds with SENP7 inh; Recombinant SENP8, Z-RLRGG-aminoluciferin luminescence, 60 min; inhibition, % at 12.5 µM; hit rate 40% among 6,200; AID 488912;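 active = mean inhibition across replicates above about 50%, limit read from the data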
SENP6 conf = confirmation of human SENP6 protease inhibitors | shares compounds with SENP7 inh | recombinant SENP6, Z-RLRGG-aminoluciferin luminescence | inhibition, % at 12.5 µM | hit rate 58% among 6,200
SENP7 conf = confirmation of human SENP7 protease inhibitors | shares compounds with SENP7 inh | recombinant SENP7, Z-RLRGG-aminoluciferin luminescence, 40 min | inhibition, % at 12.5 µM | hit rate 69% among 6,200 | AID 488917
Casp3 SENP sel = inhibits human caspase-3 in SENP selectivity test; shares compounds with SENP7 inh; purified caspase-3, Z-DEVD-aminoluciferin luminescence, 60 min; inhibition, % at 12.5 µM; hit rate 60% among 6,200; AID 488918;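 active = mean inhibition above about 50%, limit read from the data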;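 also: plate controls were enzyme with DMSO for no effect and wells without caspase-3 for full effect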
SENP luc ctr = counter-screen for SENP inhibitors: luminescence interference | shares compounds with SENP7 inh | Pre-incubated SENP8/Z-RLRGG-aminoluciferin, luciferase luminescence interference | inhibition, % at 12.5 µM | hit rate 39% among 6,200;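 active = mean inhibition above about 50% when retested at one dose, limit read from the data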;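 also: plate controls were DMSO wells with completed reaction for no effect and substrate without enzyme for full effect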
* hit, by the source's call; / = not tested or not shown; ! = repeats disagree. Rows were chosen to be rich in hits. Some 2.3% of all compounds tested hit in one or more screens of this group.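 The calls were made as follows, unless noted: active = mean inhibition above about 50% in the one-dose retest (limit read from the data); inactive = the rest.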

SMILES | SENP7 inh | SENP8 block-1 | SENP8 block-2 | HSP90 refold inh | LGR2 antag | SENP6 block | SENP8 confirm | SENP6 conf | SENP7 conf | Casp3 SENP sel | SENP luc ctr
COc1cccc(N=Cc2c(O)c3ccccc3oc2=O)c1 | 27 | 9 | -311 | 1 | 0 | 62* | 18 | 22 | 76* | 15 | 13
O=C1/C(=C/c2ccccc2)CCC1C1CCCC1 (stereo not drawn) | 64* | 0 | 15 | -1 | -83 | 73* | 4 | 6 | 22 | 29 | 23
COc1cccc(NC(=S)N/N=C2\CC3CCC2(C)C3(C)C)c1 (stereo not drawn) | 8 | -6 | 7 | -3 | -101 | -13 | / | / | / | / | /
Oc1c(Br)cc(Br)cc1CNc1cccc2cccnc12 | 88* | 91* | -70 | 13 | -4 | 85* | 4 | 21 | 22 | 4 | -3
Nc1c(Cl)cnn(-c2ccccc2)c1=O | 10 | -5 | 32 | / | 4 | -30 | / | / | / | / | /
CC1=NN(C(N)=S)C(=O)C1N=Nc1cccc(C)c1 (stereo not drawn) | 54* | 60* | 30 | 1 | -27 | 1 | 13 | 10 | 12 | 8 | 4
Cc1ccc(C(=O)Nc2ccc3c(c2)OCCO3)o1 | 7 | 30 | 8 | 5 | -6 | 54* | 52* | 44 | 80* | 82* | 62*
O=C(C[C@H]1C=C[C@H](NC(=O)c2ccncc2)[C@@H](CO)O1)NCC1CCCCC1 | / | / | / | / | 2 | / | / | / | / | / | /
C[C@@H]1CCCCO[C@@H](CN(C)Cc2ccc3c(c2)OCO3)[C@@H](C)CN([C@@H](C)CO)C(=O)c2cc(NC(=O)c3ccncc3)ccc2O1 | / | / | / | / | 3 | / | / | / | / | / | /
CC(=O)n1c2ccccc2c2nc3ccccc3nc21 | -12 | -8 | -429 | -1 | / | -6 | / | / | / | / | /
CC(C)(C)c1ccc(/C=N/Nc2nncn2N)cc1 | -3 | 6 | 18 | -3 | -17 | -18 | / | / | / | / | /
Cc1ccc(N(C)C(=O)c2cc(S(=O)(=O)N3CCc4ccccc43)cn2C)cc1 | -13 | -10 | 3 | 3 | -7 | -14 | / | / | / | / | /
Cn1sc(NC(=O)c2ccccc2Cl)nc1=O | 9 | -8 | 27 | -3 | / | 12 | / | / | / | / | /
O=c1[nH]c(-c2cccnc2)nc2sc(-c3ccccc3)cc12 | 39 | 43 | -400 | 5 | -37 | 33 | / | / | / | / | /
C=CCn1c(O)c(N=Nc2ccccc2O)c2ccccc21 | 9 | -8 | 17 | / | 17 | -6 | / | / | / | / | /
CCN(c1ccc(NC(=O)COC(=O)c2cccs2)cc1)C(C)C | 64* | 42 | 14 | -1 | / | 73* | 68* | 65* | 90* | 71* | 70*
O=C(CC(SCc1ccco1)c1ccc(O)cc1)c1cccs1 (stereo not drawn) | 58* | 88* | -4 | 3 | / | 89* | 93* | 91* | 95* | 46 | 87*
C[C@@H]1CN([C@H](C)CO)C(=O)c2cc(NC(=O)C3CCCCC3)ccc2O[C@H]1CN(C)Cc1ccc(C(=O)O)cc1 | / | / | / | / | 2 | / | / | / | / | / | /
COc1ccc(C)cc1NC(=O)C1CCCN(S(=O)(=O)c2cccnc2)C1 (stereo not drawn) | 5 | 60* | -3 | -6 | -3 | 3 | 6 | 6 | 8 | 4 | 4
Cn1cc(Br)c(C(=O)Nc2ncc(Br)s2)n1 | 70* | -9 | -23 | -3 | -38 | 28 | -6 | -2 | -3 | 16 | -1
Cc1cccc(C)c1OCc1cc(C(=O)N2CCN(c3ccc(F)cc3)CC2)no1 | 31 | 33 | 4 | 4 | -79 | 55* | 49 | 47 | 81* | 64* | 59*
COCc1nnc(NC(=O)c2sc3ccccc3c2Cl)s1 | 31 | 46 | 16 | 1 | / | 55* | 41 | 37 | 76* | 61* | 66*
